Most compounds without a hit are left out; they make up all but 2.9% or so of the library.
PLCg1 inh = inhibitors of human phospholipase C gamma1 | P19174 | purified PLC-gamma1, fluorogenic substrate, fluorescence | inhibition, % at 12.2 µM | hit rate 0.84% among 370,000; in the data active means inhibition above about 9.5%
PLCb3 inh = blocks human PLC-beta3 enzyme activity; Q01970; hit rate 0.18% among 370,000; inhibition, % at 12.2 µM; Purified PLC-beta3, fluorogenic substrate, fluorescence; AID 720704;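 further: 0% = median of compound wells on plate and 100% = full blocker control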
ADAM10 inh = ADAM10 inhibition, QFRET primary screen. inhibition, % at 7 µM. recombinant ADAM10, EDANS/DABCYL FRET peptide cleavage, 3 h. hit rate 0.62% among 370,000. O14672;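 active means inhibition above a per-campaign cutoff equal to the mean of compounds falling between control-based bounds plus 3 SD, cut at about 20% in these data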;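 further: 0% = DMSO wells while the 100% control is not disclosed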
ADAM17 inh = inhibits human ADAM17; AID 720648; inhibition, % at 6.95 µM; P78536; hit rate 0.83% among 370,000; recombinant ADAM17, EDANS/DABCYL FRET peptide cleavage;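 active means inhibition above the mean of compounds lying between control limits plus 3 SD, set per campaign, cut at about 8.5% in these data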;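 further: 0% = DMSO-only wells as the low control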
proKLK7 act = activators of human kallikrein-7 zymogen; P49862; purified proKLK7, EDANS-DABCYL substrate fluorescence; 100% is mature enzyme control, 0% vehicle; activation, % at 7 µM; hit rate 0.9% among 370,000; AID 652039;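 active means activation above the mean of all tested compounds plus 3 SD, computed per campaign excluding outliers beyond control limits, cut at about 13% in these data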
Target sequence (P49862 whole entry, looked up): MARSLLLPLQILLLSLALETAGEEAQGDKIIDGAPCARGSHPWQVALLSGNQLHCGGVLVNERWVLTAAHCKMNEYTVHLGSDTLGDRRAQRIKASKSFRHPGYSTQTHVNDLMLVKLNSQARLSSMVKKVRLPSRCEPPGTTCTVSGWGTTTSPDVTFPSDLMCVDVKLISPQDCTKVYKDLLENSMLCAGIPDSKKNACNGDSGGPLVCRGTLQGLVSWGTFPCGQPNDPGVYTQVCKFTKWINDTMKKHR
PLCgamma1 ctr = inhibits human PLC-gamma1 in PLC-beta3 counter-screen | hit rate 3.1% among 3,300 | shares compounds with PLCg1 inh | inhibition, % at 12.3 µM | purified PLC-gamma1, fluorogenic substrate, fluorescence; in the data active means inhibition above about 9.5%
PLCb3 confirm = confirmation of human PLC-beta3 inhibitors. purified PLC-beta3, fluorogenic substrate fluorescence. hit rate 1% among 3,300. AID 743261. inhibition, % at 12.3 µM. shares compounds with PLCg1 inh
* hit, by the source's call. Unless noted, no stated cut-off is given here; in the data, active means inhibition above about 11%; inactive means the rest.

How did O=C(Cn1c(CO)nc2ccccc21)NCc1ccc2c(c1)OCO2 do in these assays?
PLCg1 inh: 1.7; PLCb3 inh: -6.6; ADAM10 inh: 1.6; ADAM17 inh: -2.3; proKLK7 act: 0.1

How did COc1ccc(-c2cn3cccnc3n2)cc1NC(=O)C1CCCC1 do in these assays?
PLCg1 inh: -188.6; PLCb3 inh: -272.1; ADAM10 inh: -103.3; ADAM17 inh: -32.6; proKLK7 act: 2.4

How did O=c1[nH]c2ccccc2cc1CN(Cc1ccco1)S(=O)(=O)c1ccccc1 do in these assays?
PLCg1 inh: -23.4; PLCb3 inh: -30.3; ADAM10 inh: -42.4; ADAM17 inh: -14.1; proKLK7 act: 0.1

What do the screens show for `COc1ccc(-c2cc(C(=O)Nc3ccc(C)c(C)c3)no2)cc1`?
PLCg1 inh: 11.5*; PLCb3 inh: -2.6; ADAM10 inh: 8.9; ADAM17 inh: 1.6; proKLK7 act: 0.1; PLCgamma1 ctr: -171.0; PLCb3 confirm: -169.2

What do the screens show for `O=C(O)c1ccc(OCc2occc2C(=O)O)cc1`?
PLCg1 inh: 12.8*; PLCb3 inh: 5.0; ADAM10 inh: 8.4; ADAM17 inh: 3.1; proKLK7 act: -0.1; PLCgamma1 ctr: -8.3; PLCb3 confirm: -6.6

Results for CC1(CC(=O)N/N=C/c2cc([N+](=O)[O-])c(O)cc2O)OCCO1 ?
PLCg1 inh: 9.6*; PLCb3 inh: 3.5; ADAM10 inh: 6.3; ADAM17 inh: 3.2; proKLK7 act: -0.5; PLCgamma1 ctr: 13.0*; PLCb3 confirm: 1.4

What do the screens show for `COc1ccc(C2/C=C\CN(C(=O)OCc3ccccc3)CC(=O)N2Cc2ccc(F)cc2)cc1` (stereo unspecified)?
PLCg1 inh: -0.6; PLCb3 inh: 1.1; ADAM10 inh: 9.4; ADAM17 inh: -1.4; proKLK7 act: 0.3

Results for CC(=O)Nc1ccc(NC(=O)C2C3CCC(C3)C2C(=O)O)cc1 (stereo unspecified) ?
PLCg1 inh: 5.8; PLCb3 inh: -1.4; ADAM10 inh: 6.5; ADAM17 inh: -5.3; proKLK7 act: 0.2

What do the screens show for `COCCCNc1nc(N)c([N+](=O)[O-])c(NCc2ccccc2)n1`?
PLCg1 inh: 10.2*; PLCb3 inh: 1.2; ADAM10 inh: -0.7; ADAM17 inh: 0.3; proKLK7 act: -0.5; PLCgamma1 ctr: 5.4; PLCb3 confirm: -0.7

What do the screens show for `COc1ccc2nc(SCC(=O)Nc3ccc4[nH]c(=O)[nH]c4c3)[nH]c2c1`?
PLCg1 inh: -2.8; PLCb3 inh: -8.5; ADAM10 inh: -4.2; ADAM17 inh: -0.7; proKLK7 act: 0.0

Results for Cc1ccccc1C(=O)N=c1sccn1C ?
PLCg1 inh: -5.6; PLCb3 inh: -10.8; ADAM10 inh: 9.5; ADAM17 inh: -3.4; proKLK7 act: 0.3

What do the screens show for `COC(=O)[C@]12C[C@H](CC(=O)N3CCCCC3)C(=O)N(CCC3=CCCCC3)C1=C[C@H](C1CCCC1)O[C@@H]2C`?
PLCg1 inh: 10.8*; PLCb3 inh: -6.8; ADAM10 inh: -10.5; ADAM17 inh: -8.2; proKLK7 act: 0.2; PLCgamma1 ctr: 1.2; PLCb3 confirm: -1.1

How did Cc1ccc(Nc2nc(=O)c3cccnc3s2)cc1 do in these assays?
PLCg1 inh: 11.0*; PLCb3 inh: 1.7; ADAM10 inh: 11.4; ADAM17 inh: 8.3; proKLK7 act: -0.3; PLCgamma1 ctr: -5.6; PLCb3 confirm: -3.3

What do the screens show for `COC(=O)[C@]12C[C@H](CC(=O)NCC3CCCCC3)C(=O)N(Cc3cccc4ccccc34)C1=C[C@H](C1CCCC1)O[C@@H]2C`?
PLCg1 inh: 10.9*; PLCb3 inh: 0.7; ADAM10 inh: -4.5; ADAM17 inh: -3.4; proKLK7 act: -0.3; PLCgamma1 ctr: -0.6; PLCb3 confirm: -7.7

How did Cc1ccc(COn2c(-c3ccc(Cl)cc3Cl)nc3ncccc32)cc1 do in these assays?
PLCg1 inh: -2.0; PLCb3 inh: -6.9; ADAM10 inh: -8.5; ADAM17 inh: -3.3; proKLK7 act: -0.3

How did COc1ccccc1C/C(N)=N/O do in these assays?
PLCg1 inh: 1.3; PLCb3 inh: 11.3*; ADAM10 inh: 10.6; ADAM17 inh: -0.3; proKLK7 act: -0.4; PLCgamma1 ctr: 1.6; PLCb3 confirm: -74.9

What do the screens show for `O=C(CN1C(=O)c2ccccc2S1(=O)=O)N1CCN(Cc2ccc3c(c2)OCO3)CC1`?
PLCg1 inh: 9.7*; PLCb3 inh: 1.0; ADAM10 inh: 1.9; ADAM17 inh: 0.4; proKLK7 act: 0.1; PLCgamma1 ctr: 4.1; PLCb3 confirm: 4.1

How did Cc1cc(C(=O)OCC(=O)N(CC(C)C)c2c(N)n(Cc3ccccc3)c(=O)[nH]c2=O)c(C)o1 do in these assays?
PLCg1 inh: -5.6; PLCb3 inh: -9.4; ADAM10 inh: -4.6; ADAM17 inh: -2.0; proKLK7 act: 0.4

What do the screens show for `COc1ccc(CCNC(=O)c2cc(S(=O)(=O)N3CCCCCC3)ccc2OC)cc1OC`?
PLCg1 inh: 0.8; PLCb3 inh: -4.0; ADAM10 inh: 7.8; ADAM17 inh: -1.6; proKLK7 act: 0.3

What do the screens show for `COc1ccc(S(=O)(=O)N2CCCCCC2)cc1C(=O)N(C)CC(=O)Nc1c(Cl)cccc1Cl`?
PLCg1 inh: 9.7*; PLCb3 inh: 2.2; ADAM10 inh: -13.6; ADAM17 inh: 1.4; proKLK7 act: 0.0; PLCgamma1 ctr: -2.4; PLCb3 confirm: 3.4

Results for Nc1nnnn1/N=C/c1ccc(O)cc1 ?
PLCg1 inh: -7.9; PLCb3 inh: -5.6; ADAM10 inh: -50.6; ADAM17 inh: -16.9; proKLK7 act: -6.4

Results for Cc1cc(=O)[nH]c(SCC(=O)Nc2ccc(C)c(S(=O)(=O)N3CCCCC3)c2)n1 ?
PLCg1 inh: 12.2*; PLCb3 inh: -1.5; ADAM10 inh: 3.8; ADAM17 inh: 2.4; proKLK7 act: 0.2; PLCgamma1 ctr: -2.8; PLCb3 confirm: -1.4

How did NS(=O)(=O)c1ccc(NC(=O)CN2C(=O)CCC2=O)cc1 do in these assays?
PLCg1 inh: -0.6; PLCb3 inh: -8.4; ADAM10 inh: -3.3; ADAM17 inh: -2.0; proKLK7 act: -0.1

What do the screens show for `CCc1cccc(NC(=O)c2ccc(Cn3nc(C)cc3C)o2)c1`?
PLCg1 inh: 9.8*; PLCb3 inh: 4.2; ADAM10 inh: 7.2; ADAM17 inh: 0.8; proKLK7 act: 0.6; PLCgamma1 ctr: -5.9; PLCb3 confirm: -0.8

What do the screens show for `COc1cccc(CNc2ncc(Br)cc2Br)c1O`?
PLCg1 inh: 0.9; PLCb3 inh: -2.6; ADAM10 inh: 15.0; ADAM17 inh: 4.1; proKLK7 act: -0.3

How did Cn1nc(-c2ccccc2F)c2cc(C(=O)N3CCN(C(=O)c4ccco4)CC3)sc21 do in these assays?
PLCg1 inh: 0.8; PLCb3 inh: -1.8; ADAM10 inh: 3.8; ADAM17 inh: -3.9; proKLK7 act: 0.2

How did CC1(C)CC(=O)c2cc(O)ccc2O1 do in these assays?
PLCg1 inh: -34.2; PLCb3 inh: -41.7; ADAM10 inh: -14.3; ADAM17 inh: -5.7; proKLK7 act: 2.1

Screens as filed in PubChem.
